# Experimental data as given in PubChem BioAssay AID1159580 (chemical genetic matrix, 2015).
# Screen size: about 5,500 compounds; about 2,000 (36%) were called active. Roughly 18% stayed inconclusive and do not appear here. This is one part of the list. A number with no mark means an inactive call. Rule as the data show it: active = normalized growth mostly below about 0.91 (no sharp cut-off); inconclusive = no clear call, values can overlap the other calls; inactive = mostly above about 0.92.
# Test: chemical genetic growth profiling, strain panel (AID 1159580);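 also: tested at 20 µM; growth read once vehicle control cultures reached saturation at 30 °C; 1 = growth at the plate median or of vehicle wells; lower values mean less growth of the strain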
# Conditions: growth OD
# [1] = S. cerevisiae deletion strains, locus YDL101C, strain DUN1, hits give low values
# [2] = S. cerevisiae deletion strains, locus YHR030C, strain SLT2, hits give low values
smiles,measurement,setting,value
O=S(=O)(Nc1ccccc1Sc1c(Cl)cncc1Cl)c1ccc(Cl)cc1,normalized growth,"S. cerevisiae deletion strains, locus YAR019C, strain CDC15, hits give low values",0.981
same,normalized growth,"S. cerevisiae deletion strains, locus YBL105C, strain PKC1, hits give low values",0.987
same,normalized growth,"S. cerevisiae deletion strains, locus YBR135W, strain CKS1, hits give low values",0.985
same,normalized growth,"S. cerevisiae deletion strains, locus YBR136W, strain MEC1, hits give low values",0.987
same,normalized growth,"S. cerevisiae deletion strains, locus YBR160W, strain CDC28, hits give low values",0.988
same,normalized growth,"S. cerevisiae deletion strains, locus YDL017W, strain CDC7, hits give low values",0.986
same,normalized growth,"S. cerevisiae deletion strains, locus YDL028C, strain MPS1, hits give low values",0.995
same,normalized growth,[1],0.973
same,normalized growth,"S. cerevisiae deletion strains, locus YDL108W, strain KIN28, hits give low values",0.985
same,normalized growth,"S. cerevisiae deletion strains, locus YDL132W, strain cdc53, hits give low values",0.974
same,normalized growth,"S. cerevisiae deletion strains, locus YDL214C, strain PRR2, hits give low values",1
same,normalized growth,"S. cerevisiae deletion strains, locus YDR052C, strain DBF4, hits give low values",0.984
same,normalized growth,"S. cerevisiae deletion strains, locus YDR054C, strain cdc34, hits give low values",0.974
same,normalized growth,"S. cerevisiae deletion strains, locus YDR226W, strain ADK1, hits give low values",0.985
same,normalized growth,"S. cerevisiae deletion strains, locus YDR477W, strain SNF1, hits give low values",0.99
same,normalized growth,"S. cerevisiae deletion strains, locus YER123W, strain YCK3, hits give low values",1
same,normalized growth,"S. cerevisiae deletion strains, locus YER133W, strain GLC7, hits give low values",1
same,normalized growth,"S. cerevisiae deletion strains, locus YFL009W, strain cdc4, hits give low values",0.98
same,normalized growth,"S. cerevisiae deletion strains, locus YFL029C, strain CAK1, hits give low values",0.985
same,normalized growth,"S. cerevisiae deletion strains, locus YFR003C, strain YPI1, hits give low values",0.98
same,normalized growth,"S. cerevisiae deletion strains, locus YFR019W, strain FAB1, hits give low values",0.998
same,normalized growth,"S. cerevisiae deletion strains, locus YFR028C, strain CDC14, hits give low values",0.986
same,normalized growth,"S. cerevisiae deletion strains, locus YGR040W, strain KSS1, hits give low values",0.993
same,normalized growth,"S. cerevisiae deletion strains, locus YGR052W, strain FMP48, hits give low values",1.07
same,normalized growth,"S. cerevisiae deletion strains, locus YGR092W, strain DBF2, hits give low values",0.988
same,normalized growth,[2],1.13
same,normalized growth,"S. cerevisiae deletion strains, locus YHR079C, strain IRE1, hits give low values",1
same,normalized growth,"S. cerevisiae deletion strains, locus YHR082C, strain KSP1, hits give low values",1.27
same,normalized growth,"S. cerevisiae deletion strains, locus YHR205W, strain SCH9, hits give low values",0.981
same,normalized growth,"S. cerevisiae deletion strains, locus YIL147C, strain SLN1, hits give low values",0.988
same,normalized growth,"S. cerevisiae deletion strains, locus YJL095W, strain BCK1, hits give low values",0.974
same,normalized growth,"S. cerevisiae deletion strains, locus YJL128C, strain PBS2, hits give low values",0.916
same,normalized growth,"S. cerevisiae deletion strains, locus YJL157C, strain FAR1, hits give low values",0.997
same,normalized growth,"S. cerevisiae deletion strains, locus YJR016C, strain ILV3, hits give low values",0.974
same,normalized growth,"S. cerevisiae deletion strains, locus YJR066W, strain TOR1 (second series), hits give low values",1
same,normalized growth,"S. cerevisiae deletion strains, locus YJR066W, strain TOR1, hits give low values",1.26
same,normalized growth,"S. cerevisiae deletion strains, locus YKL048C, strain ELM1, hits give low values",0.955
same,normalized growth,"S. cerevisiae deletion strains, locus YKL067W, strain YNK1, hits give low values",0.978
same,normalized growth,"S. cerevisiae deletion strains, locus YKL101W, strain HSL1, hits give low values",0.958
same,normalized growth,"S. cerevisiae deletion strains, locus YKL193C, strain SDS22, hits give low values",0.977
same,normalized growth,"S. cerevisiae deletion strains, locus YKL203C, strain TOR2, hits give low values",1.06
same,normalized growth,"S. cerevisiae deletion strains, locus YLR113W, strain HOG1, hits give low values",0.995
same,normalized growth,"S. cerevisiae deletion strains, locus YLR133W, strain CKI1, hits give low values",0.979
same,normalized growth,"S. cerevisiae deletion strains, locus YLR403W, strain SFP1, hits give low values",1
same,normalized growth,"S. cerevisiae deletion strains, locus YML070W, strain DAK1, hits give low values",0.995
same,normalized growth,"S. cerevisiae deletion strains, locus YMR001C, strain CDC5, hits give low values",0.984
same,normalized growth,"S. cerevisiae deletion strains, locus YMR205C, strain PFK2 (second series), hits give low values",0.998
same,normalized growth,"S. cerevisiae deletion strains, locus YMR277W, strain FCP1, hits give low values",0.978
same,normalized growth,"S. cerevisiae deletion strains, locus YNL006W, strain LST8, hits give low values",0.982
same,normalized growth,"S. cerevisiae deletion strains, locus YNL020C, strain ARK1, hits give low values",0.978
same,normalized growth,"S. cerevisiae deletion strains, locus YNL161W, strain CBK1, hits give low values",0.98
same,normalized growth,"S. cerevisiae deletion strains, locus YNL183C, strain NPR1, hits give low values",0.961
same,normalized growth,"S. cerevisiae deletion strains, locus YNL207W, strain RIO2, hits give low values",0.985
same,normalized growth,"S. cerevisiae deletion strains, locus YNL222W, strain SSU72, hits give low values",0.994
same,normalized growth,"S. cerevisiae deletion strains, locus YNL307C, strain MCK1 (second series), hits give low values",0.978
same,normalized growth,"S. cerevisiae deletion strains, locus YOL078W, strain AVO1, hits give low values",0.96
same,normalized growth,"S. cerevisiae deletion strains, locus YOL136C, strain PFK27, hits give low values",1
same,normalized growth,"S. cerevisiae deletion strains, locus YOR061W, strain CKA2, hits give low values",0.991
same,normalized growth,"S. cerevisiae deletion strains, locus YOR119C, strain RIO1, hits give low values",1.01
same,normalized growth,"S. cerevisiae deletion strains, locus YOR231W, strain MKK1, hits give low values",0.998
same,normalized growth,"S. cerevisiae deletion strains, locus YOR329C, strain SCD5, hits give low values",0.989
same,normalized growth,"S. cerevisiae deletion strains, locus YPL031C, strain PHO85, hits give low values",0.995
same,normalized growth,"S. cerevisiae deletion strains, locus YPL153C, strain RAD53, hits give low values",0.994
same,normalized growth,"S. cerevisiae deletion strains, locus YPL204W, strain HRR25, hits give low values",1
same,normalized growth,"S. cerevisiae deletion strains, locus YPL209C, strain IPL1, hits give low values",0.99
same,normalized growth,"S. cerevisiae deletion strains, locus YPL256C, strain CLN2, hits give low values",0.97
same,normalized growth,"S. cerevisiae deletion strains, locus YPR025C, strain CCL1, hits give low values",0.992
same,normalized growth,"S. cerevisiae deletion strains, locus YPR106W, strain ISR1, hits give low values",0.968
same,normalized growth,"S. cerevisiae deletion strains, locus YPR111W, strain DBF20, hits give low values",0.959
same,normalized growth,"S. cerevisiae deletion strains, strain NNK1, hits give low values",0.963
same,normalized growth,"S. cerevisiae deletion strains, strain TSCII, hits give low values",0.985
COC(=O)c1cccnc1Sc1ccc(C)cc1,normalized growth,"S. cerevisiae deletion strains, locus YAL013W, strain DEP1, hits give low values",0.947
same,normalized growth,"S. cerevisiae deletion strains, locus YBR229C, strain ROT2, hits give low values",0.97
same,normalized growth,"S. cerevisiae deletion strains, locus YCL061C, strain MRC1, hits give low values",0.968
same,normalized growth,[1],0.991
same,normalized growth,"S. cerevisiae deletion strains, locus YDL134C, strain PPH21, hits give low values",0.958
same,normalized growth,"S. cerevisiae deletion strains, locus YDR150W, strain NUM1, hits give low values",0.904
same,normalized growth,"S. cerevisiae deletion strains, locus YEL061C, strain CIN8, hits give low values",0.956
same,normalized growth,"S. cerevisiae deletion strains, locus YGR078C, strain PAC10, hits give low values",0.954
same,normalized growth,[2],0.432 (active)
same,normalized growth,"S. cerevisiae deletion strains, locus YHR087W, strain rtc3, hits give low values",0.974
same,normalized growth,"S. cerevisiae deletion strains, locus YJL187C, strain SWE1, hits give low values",0.967
same,normalized growth,"S. cerevisiae deletion strains, locus YJR043C, strain POL32, hits give low values",0.95
same,normalized growth,"S. cerevisiae deletion strains, locus YJR075W, strain HOC1, hits give low values",0.989
same,normalized growth,"S. cerevisiae deletion strains, locus YLR039C, strain RIC1, hits give low values",0.913
same,normalized growth,"S. cerevisiae deletion strains, locus YLR058C, strain SHM2 (second series), hits give low values",0.966
same,normalized growth,"S. cerevisiae deletion strains, locus YLR085C, strain ARP6, hits give low values",0.666 (active)
same,normalized growth,"S. cerevisiae deletion strains, locus YLR262C, strain YPT6, hits give low values",0.961
same,normalized growth,"S. cerevisiae deletion strains, locus YML094W, strain GIM5, hits give low values",0.97
same,normalized growth,"S. cerevisiae deletion strains, locus YMR219W, strain ESC1, hits give low values",0.958
same,normalized growth,"S. cerevisiae deletion strains, locus YMR263W, strain SAP30, hits give low values",0.962
same,normalized growth,"S. cerevisiae deletion strains, locus YMR307W, strain GAS1, hits give low values",0.686
same,normalized growth,"S. cerevisiae deletion strains, locus YNL128W, strain TEP1, hits give low values",0.98
same,normalized growth,"S. cerevisiae deletion strains, locus YNL153C, strain GIM3, hits give low values",0.991
same,normalized growth,"S. cerevisiae deletion strains, locus YNL298W, strain CLA4 (second series), hits give low values",0.917
same,normalized growth,"S. cerevisiae deletion strains, locus YNL322C, strain KRE1, hits give low values",0.965
same,normalized growth,"S. cerevisiae deletion strains, locus YNR030W, strain Alg12, hits give low values",0.928
same,normalized growth,"S. cerevisiae deletion strains, locus YOL006C, strain TOP1, hits give low values",0.684 (active)
same,normalized growth,"S. cerevisiae deletion strains, locus YPL055C, strain LGE1, hits give low values",0.812
same,normalized growth,"S. cerevisiae deletion strains, locus YPL241C, strain CIN2, hits give low values",0.769 (active)
same,normalized growth,"S. cerevisiae deletion strains, locus YPR135W, strain CTF4, hits give low values",0.61 (active)
same,normalized growth,"S. cerevisiae strains, strain wild type, hits give low values",0.965
